Data on 101 compounds can be found in PubChem BioAssay AID504832 (National Center for Advancing Translational Sciences (NCATS), 2011).

The structures appear in SMILES notation. The whole screen tested about 310,000 compounds, of which about 18,000 (5.8%) were called active. Where a call stands in place of a potency, no number is given. Another 22% or so got no clear call; they are omitted. Only a selection was taken, and actives are over-represented in it overall. A number with no mark means an inactive call. Calls follow the shape of the dose curve; as a rule, active = well fitted inhibition curve with a large enough effect; inconclusive = small, poorly fitted or top-dose-only effect, or another doubt; inactive = no such curve, though single readings can be large or run the other way.
Potency is read from the fitted curve at half-maximal effect.

A short description of this assay: Primary qHTS for delayed death inhibitors of the malarial parasite plastid, 48 hour incubation. The following applies: P. falciparum luciferase growth in erythrocytes; series mostly up to 28.7 µM. A digest of the protocol: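 Parasite viability was followed by luminescence of a genomically integrated firefly luciferase. Cultures held 0.1% parasitemia at 2% hematocrit (final), incubated under 5% CO2 at 37 C.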
(In general: qHTS replaces the single test concentration by a dilution series.)
`Cc1ccc(C(=O)Nc2ccc3c(c2)OCO3)cc1S(=O)(=O)N1CCCCC1`: the Potency entry is “inactive”. Turning to `CC(C)c1ccc(/C=C/C(=O)NCCCN2CCOCC2)cc1`, the Potency entry was “inactive”. For the compound `O=C(CSc1nnc(-c2ccco2)n1Cc1ccccc1)NC(=O)NCc1ccco1`, the Potency is 10.4 µM (active). Consider `O=C(Nc1ccccc1C(=O)NCCCn1ccnc1)c1ccc(Cl)cc1Cl`, for which the Potency was 9.28 µM (active). Turning to `COc1ccccc1C(=O)Nc1cccc(C(=O)N2CCOCC2)c1`, the Potency entry was “inactive”. Regarding `CC(C)Cn1c(N)c(C(=O)COC(=O)C2CCCN2C(=O)c2cccs2)c(=O)n(C)c1=O` (stereo unspecified), the Potency result is “inactive”. Same read-out and setting: next, `Cc1ccc(-c2cc(C(F)(F)F)n3ncc(C(=O)N4CCCCC4c4cccnc4)c3n2)cc1` (stereo unspecified): 1.65 µM (active); `Cc1cccc(NS(=O)(=O)c2cc(Cl)ccc2Cl)n1`: “inactive”. On the same count and under the same terms, next, `COCCOC(=O)c1[nH]c2c(c1C)C(=O)CC(c1ccc(OC)cc1)C2` (stereo unspecified): “inactive”; `Cn1c(SCC(=O)N2CCCCC2)nc2c(c1=O)SCC2`: “inactive”; `Cc1cc(C)c2nc(-c3ccco3)cc(C(=O)O)c2c1`: “inactive”. On to `Cc1ccc(S(=O)(=O)N2CCCCC2)cc1C(=O)N(C)CC(=O)Nc1cccc(F)c1`, for which the Potency entry was “inactive”. Take `C/C(=N\OCC(=O)O)c1ccc(Cl)cc1`: the Potency result is “inactive”. The same measure, in the same setting: next, `CC(NC(=O)CSc1nc2c(cc1C#N)CN(C)CC2)c1ccccc1` (stereo unspecified): 10.4 µM (active). As for `COCCCNC(=O)C1CC(=O)N(CCc2ccc(F)cc2)C1` (stereo unspecified), the Potency result is “inactive”.

Regarding `Cc1ccc(CN2C(=O)CCC2C(=O)NCCCN2CCCCC2C)cc1` (stereo unspecified), the Potency result was “inactive”. `COc1ccc(N2CCN(S(=O)(=O)c3ccc4c(c3)N(C(C)=O)CCO4)CC2)cc1`: the Potency entry was “inactive”. Regarding `Oc1c(Cl)cc(Cl)c(Cl)c1Cc1c(O)c(Cl)cc(Cl)c1Cl`, the Potency is 11.7 µM (active). As to `Cn1c(-c2ccc(F)cc2)cc2onc(-c3ccccc3Cl)c2c1=O`, the Potency result was “inactive”. On to `O=C(/C=C/c1ccco1)NC(=S)Nc1ccccc1Br`, for which the Potency entry is “inactive”. As to `COc1ccc(C2/C(=C(/O)c3ccccc3)C(=O)C(=O)N2C)c(OC)c1` (stereo unspecified), the Potency entry is “inactive”.

`COc1cc([N+](=O)[O-])cc([N+](=O)[O-])c1NC(=O)N1CCOCC1`: the Potency result is “inactive”. For the compound `O=C(CCn1nnnc1CN1CCOCC1)N1CCC(c2ccccc2Cl)C1` (stereo unspecified), the Potency entry is “inactive”. Regarding `O=C1C=C(c2cccc(Cl)c2O)C[C@@H](c2ccc(F)cc2)C1`, the Potency was 2.08 µM (active). `CC(C)N(C(=O)c1ccc(-c2ccccc2F)cc1)C(C)C`: the Potency was 10.4 µM (active).

For `COc1ccc2ccccc2c1/C=N/NC(=O)c1cc(C)[nH]n1`, the Potency entry is “inactive”. Regarding `COc1cccc(-c2noc(C3CCCN(C(=O)c4ccc(F)cc4)C3)n2)c1` (stereo unspecified), the Potency result is “inactive”. With `CCCCC(=O)Nc1ccc(C(=O)Nc2cc(C(F)(F)F)ccc2Cl)cc1`, the Potency entry was “inactive”. For the compound `CCn1cc(/C=C(\NC(=O)c2ccc(C)cc2)C(=O)NCCN2CCOCC2)c2ccccc21`, the Potency result is “inactive”. Regarding `CC(C)c1ccc(OCC(O)Cn2cnc3ccccc32)cc1` (stereo unspecified), the Potency was 11.7 µM (active). Turning to `O=C(c1ccc(Cl)c(S(=O)(=O)N2CCCCC2)c1)N1CCCCCC1`, the Potency result was “inactive”. Consider `CC[C@]1(c2ccccc2OC)C(=O)N(C(=O)OC)N1C(=O)OC`, for which the Potency result is “inactive”. In the case of `Cc1cccc(N(C(=O)c2sc(C)nc2C)C(C(=O)NCC2CCCO2)c2ccccc2)c1` (stereo unspecified), the Potency result was “inactive”. On to `CCCc1ccc(C(=O)COC(=O)CN2C(=O)NC3(CCCCC3C)C2=O)cc1` (stereo unspecified), for which the Potency result was “inactive”. For `Cn1c2cc(B(O)O)sc2c2cnn(Cc3ccccc3F)c(=O)c21`, the Potency is 10.4 µM (active).

As to `Cc1ccc2nc(N3CCN(C(=O)c4ccco4)CC3)sc2c1`, the Potency result is “inactive”. For the compound `CN(c1ccccc1)S(=O)(=O)c1ccc(NC(=O)COc2ccccc2)cc1`, the Potency entry was “inactive”. Consider `COc1ccccc1CN(C)c1nnnn1-c1ccccc1`, for which the Potency result is “inactive”.

As for `Cc1ccc(C(=O)CSc2ccccc2C(=O)O)cc1`, the Potency entry is “inactive”. Same read-out and setting: with `OC(COc1ccc(Br)cc1)CN1CCCC1` (stereo unspecified) the entry was “inactive”; with `CCOc1ccc(C(=O)COC(=O)c2ccc(-n3cnnn3)cc2)cc1`, “inactive”; with `CSc1ccc(S(=O)(=O)NCC(=O)OCC(=O)NC2(C#N)CCCCC2)cc1[N+](=O)[O-]`, “inactive”. As to `O=C(CCNS(=O)(=O)c1cccs1)N1CCN(c2ccc(F)cc2)CC1`, the Potency entry was “inactive”.

For `Cc1cccc(-n2c(SCC(=O)Nc3cccc(S(=O)(=O)NC4=NCCCCC4)c3)nc3ccccc3c2=O)c1C`, the Potency was 13.1 µM (active). Consider `O=C(Nc1ccccc1F)c1ccccc1-c1ccccc1`, for which the Potency entry was “inactive”. Regarding `CCOC(=O)/C(C#N)=C/c1ccc(N2CCN(Cc3ccccc3)CC2)cc1`, the Potency entry is “inactive”. As for `CN=C1S/C(=C\c2c(OC)cc(OC)cc2OC)C(=O)N1C`, the Potency entry was “inactive”. Turning to `Cc1c(NC(=O)CSCc2ccccc2)cccc1C(=O)O`, the Potency entry was “inactive”. Turning to `COc1ccc(C(=O)NCCn2nc(C)cc2C)cc1OC1CCN(C(C)=O)CC1`, the Potency entry is “inactive”. With `CN(C)c1ccc(/C=N/N(Cc2ccccc2)c2ccccc2)cc1`, the Potency entry is “inactive”.

`COc1ccc(-c2[nH]ncc2CN(C)Cc2cccnc2)c(F)c1`: the Potency entry is “inactive”. `O=C(COc1nsnc1N1CCOCC1)Nc1ccccc1Cl`: the Potency result is “inactive”.

Take `O=[N+]([O-])c1ccc(N(CCO)Cc2ccccc2)c([N+](=O)[O-])c1`: the Potency is 4.65 µM (active).

Consider `COCCNC(=O)c1ccc(S(=O)(=O)c2ccc(Cl)cc2)c(NC(C)=O)c1`, for which the activity change, negative = inhibition was 0.449% [at 0.00184 µM]. In the case of `Clc1ccc(Nc2ncnc3c2nnn3Cc2ccccc2)cc1`, the Potency entry was “inactive”.

Take `COc1ccc(OC)c(NC(=O)c2sc3nc(C)cc(C)c3c2N)c1`: the Potency entry was “inactive”. Same read-out and setting: with `NC(=O)c1cc(-c2cccnc2)nc2ccc(Br)cc12` the entry was “inactive”; with `Cc1ccc(C(=O)O/N=C(\N)c2ccccn2)cc1Cl`, “inactive”.

As to `CCc1ccc(/C=N/NC(=O)c2nnn(-c3nonc3N)c2CN2CCc3ccccc32)cc1`, the Potency result was “inactive”. As for `COc1ccc(C(=O)Nc2ccc(C(=O)NCC3CCCO3)cc2)c(OC)c1OC` (stereo unspecified), the Potency entry is “inactive”.

On to `CC1(C)c2[nH]c3ccccc3c2C[C@H]2C(=O)N(N)CC(=O)N21`, for which the Potency entry is “inactive”. The same measure, in the same setting: next, `CCOC(=O)c1cccc(NC(=O)CN(c2ccc(C)cc2)S(=O)(=O)c2c(C)noc2C)c1`: 8.28 µM (active); `CCn1c(SCc2ccccc2)nc2cc(OC)c(OC)cc2c1=O`: 10.4 µM (active); `CC(=O)Nc1ccc(S(=O)(=O)NNC(=O)CCc2ccccc2)cc1`: “inactive”. On to `Cc1nc(C)c(-c2nnc(-c3cccc(S(=O)(=O)N(C)C)c3)o2)cc1C(=O)NN`, for which the Potency result was “inactive”. For the compound `Cc1ccc(C(=O)OCC(=O)N2CC(C)CC(C)C2)cc1S(=O)(=O)N1CCCCC1` (stereo unspecified), the Potency result is “inactive”.

Turning to `CCCOc1ccc(/C=N/NC(=O)C2CC2)c(OCCC)c1`, the Potency was 11.7 µM (active). Regarding `COC(=O)[C@H](Cc1ccccc1)NC(=O)Nc1ccc(OC)cc1`, the Potency entry is “inactive”. Same read-out and setting: with `CC(CC(=O)N1CCN(S(=O)(=O)c2ccccc2)CC1)n1cncn1` (stereo unspecified) the entry was “inactive”. The same measure, in the same setting: next, `Cc1ccc(NC(=O)CSc2nn3c(=O)c(C)nnc3s2)cc1Cl`: 13.1 µM (active). Regarding `CN(Cc1cnccn1)C(=O)c1cc(COc2cccc(C(F)(F)F)c2)on1`, the Potency entry is “inactive”. With `COc1ccc(N2C(=O)C(Cc3ccccc3)NC2=S)cc1` (stereo unspecified), the Potency result was “inactive”.

For `O=c1c2ccccc2cnn1Cc1n[nH]c(=S)n1-c1ccccc1F`, the Potency result is “inactive”. On to `CC(C)CNS(=O)(=O)c1ccc(CCC(=O)NCc2ccc(Cl)cc2)cc1`, for which the Potency entry was “inactive”. Take `CCC(C)(C)n1nnnc1CN1CCN(c2nc3ccc(C)cc3cc2C#N)CC1`: the Potency result is “inactive”. In the case of `O=C(Nc1ccc(F)cc1)C(=O)c1cn(CC(=O)N2CCOCC2)c2ccccc12`, the Potency result was “inactive”.

On to `Cc1ccc(N2C(=O)C3C4C=CC(CC4)C3C2=O)cc1Br` (stereo unspecified), for which the Potency result was “inactive”. Regarding `Cc1ccc(S(=O)(=O)N2CCOCC2)cc1C(=O)NCc1ccc(F)cc1`, the Potency entry is “inactive”.

In the case of `COc1cc(OC)c(C(=O)OCC(=O)N2CC(=O)Nc3ccccc32)cc1OC`, the Potency result is “inactive”. Regarding `COc1ccc(NC(=O)COC(=O)Cn2c(C)nc3ccccc32)cc1OC`, the Potency result was “inactive”. For the compound `COc1ccc(CNC(=O)c2cc(=O)c3c(C)cc(C)cc3o2)cc1`, the Potency result is “inactive”. Regarding `COc1ccc(S(=O)(=O)NCc2cccnc2)cc1NC(=O)c1ccc(C)cc1`, the Potency result was “inactive”. Still for that read-out and setting: next, `O=C(CC1Nc2ccccc2NC1=O)Nc1ccccc1` (stereo unspecified): 11.7 µM (active); `O=C(NNC(=O)c1cc(S(=O)(=O)N2CCCCC2)ccc1Cl)c1ccccc1O`: “inactive”; `COc1ccc(CCNS(=O)(=O)c2ccc(C(=O)NCc3ccco3)cc2)cc1OC`: “inactive”. Regarding `CCN1CCN(c2nc(Nc3cccc(F)c3)nc(N)c2[N+](=O)[O-])CC1`, the Potency is 13.1 µM (active). For `CCN(CC)c1ccc([N+](=O)[O-])c2cccnc12`, the Potency entry was “inactive”. Turning to `Cc1nn(C)cc1CNC(=O)Nc1ccc(Cl)cc1`, the Potency result was “inactive”. For the compound `COc1ccc(C)cc1N(CC(=O)N1CCCC1)S(=O)(=O)c1ccccc1`, the Potency result is “inactive”.

With `CCOC(=O)N1CCN(S(=O)(=O)N2CCCC(C(=O)NCCCN3CCC(C)CC3)C2)CC1` (stereo unspecified), the Potency entry was “inactive”.

With `Cc1cccc(/C=N/NC(=O)CNc2cccc3ccccc23)n1`, the Potency entry is “inactive”. As for `N#CCSc1nc(-c2ccccc2)nc2ccc(F)cc12`, the Potency result is “inactive”. The same measure, in the same setting: with `O=C(NNC(=S)NCc1ccccc1)c1ccc(OC(F)F)cc1` the entry was “inactive”; with `COc1cc(C(c2c(NC(=O)c3ccco3)sc(C)c2C)N2CCOCC2)cc(OC)c1OC` (stereo unspecified), 10.4 µM (active). Consider `O=C(c1cc2ccccc2o1)N1CCN(c2cccc(C(F)(F)F)c2)CC1`, for which the Potency entry was “inactive”. `C/C(N)=C(/C#N)C(=O)COC(=O)C1=NN(c2ccccc2)C(=O)CC1`: the Potency entry was “inactive”. Regarding `O=C(CNc1cccc(S(=O)(=O)N2CCCCC2)c1)Nc1ccccc1F`, the Potency result is “inactive”. `CCc1ccc(OCC(=O)OC(C)C(=O)NC2CC2)cc1` (stereo unspecified): the Potency entry was “inactive”. In the case of `O=C(CC(n1cncn1)C(Cl)(Cl)Cl)c1ccc([N+](=O)[O-])cc1` (stereo unspecified), the activity change, negative = inhibition was -32.2% [at 0.00184 µM]. `CCCNC(=O)CCc1c(C)nc2c(c(C)nn2-c2ccccc2)c1C`: the Potency result was “inactive”. For `Cc1ccc(NC(=O)C2CCCN2C(=O)OCc2ccccc2)cc1C` (stereo unspecified), the Potency result was “inactive”.
